Measured values taken from ChEMBL document CHEMBL3988442, “University of Dundee, Small-Polar-MMV Screening Library” (2021).
For some assays here: Measured potencies and affinities stand elsewhere.

What was measured:
Design in all cases: scale not given: direction of the effect not stated beside the values
[1] = target: Protein translocase subunit SecA (Escherichia coli (strain K12)) (UniProt P10408); experiment: Assay to Identify E. coli SecA ATPase Inhibitors; format: functional; conditions: 30 µM
[2] = target: T1, Ubiquitin-activating enzyme e1, putative (Leishmania donovani (strain BPK282A1)) (UniProt E9BSI1); experiment: Leishmania donovani Ubiquitin Activating Enzyme (LdE1); format: functional; conditions: 30 µM
T1 sequence (whole entry): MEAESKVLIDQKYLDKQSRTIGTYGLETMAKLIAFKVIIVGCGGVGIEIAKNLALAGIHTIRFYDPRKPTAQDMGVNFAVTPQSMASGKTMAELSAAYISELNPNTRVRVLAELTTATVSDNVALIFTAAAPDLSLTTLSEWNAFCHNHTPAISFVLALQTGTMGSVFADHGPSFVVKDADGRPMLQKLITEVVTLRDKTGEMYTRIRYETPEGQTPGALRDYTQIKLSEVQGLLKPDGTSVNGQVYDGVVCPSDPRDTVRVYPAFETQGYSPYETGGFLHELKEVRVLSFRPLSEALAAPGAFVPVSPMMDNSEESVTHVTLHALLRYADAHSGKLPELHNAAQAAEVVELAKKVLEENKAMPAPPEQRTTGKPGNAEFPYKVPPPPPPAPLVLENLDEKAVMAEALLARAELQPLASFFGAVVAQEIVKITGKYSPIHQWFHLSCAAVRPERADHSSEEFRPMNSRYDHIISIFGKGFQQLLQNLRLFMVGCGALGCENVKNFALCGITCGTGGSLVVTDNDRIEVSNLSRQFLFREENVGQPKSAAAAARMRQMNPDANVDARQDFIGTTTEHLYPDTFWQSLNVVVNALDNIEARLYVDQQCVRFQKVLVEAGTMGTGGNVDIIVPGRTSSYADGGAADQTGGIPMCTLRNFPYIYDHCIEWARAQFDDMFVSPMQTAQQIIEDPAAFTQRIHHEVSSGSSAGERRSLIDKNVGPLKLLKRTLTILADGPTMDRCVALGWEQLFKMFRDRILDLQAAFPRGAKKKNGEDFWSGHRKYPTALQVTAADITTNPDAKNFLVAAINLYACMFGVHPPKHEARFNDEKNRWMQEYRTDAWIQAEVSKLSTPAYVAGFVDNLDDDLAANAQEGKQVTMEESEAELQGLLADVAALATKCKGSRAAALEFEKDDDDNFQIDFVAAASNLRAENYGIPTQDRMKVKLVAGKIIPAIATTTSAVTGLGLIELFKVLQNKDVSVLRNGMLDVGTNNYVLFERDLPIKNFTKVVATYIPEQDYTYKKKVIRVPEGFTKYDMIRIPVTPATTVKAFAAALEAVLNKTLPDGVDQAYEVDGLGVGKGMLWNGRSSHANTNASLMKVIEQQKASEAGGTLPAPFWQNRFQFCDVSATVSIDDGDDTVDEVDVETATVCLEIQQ

[3] = target: AMP-activated protein kinase, AMPK (Homo sapiens) (UniProt P54646+O43741+P54619+Q9UGJ0+Q9Y478+Q13131+Q9UGI9); experiment: AMP-dependent Kinase enzyme assay. An in vitro enzyme assay that detects ADP turnover that is directly proportional to AMPK activity. This uses naive AMPK that is activated during the assay with MK-8722; format: functional; conditions: 30 µM
[4] = target: Sialic acid-binding Ig-like lectin 9 (Homo sapiens) (UniProt Q9Y336); experiment: Hs-Siglec9 ALPHAscreen SOP 20170721; conditions: 10 µM
Trypanosoma cruzi = experiment: Trypanosoma cruzi phosphomannomutase and mannose-1-phosphate guanylyltransferase assay; format: functional; conditions: 10 µM
[5] = target: T2, Arginase-2, mitochondrial (Homo sapiens) (UniProt P78540); experiment: in vitro enzyme assay to detect the production of urea directly proportional to the activity of Arginase II; format: functional; conditions: 33.3 µM; note: in the data most compounds retested in dose-response had high values
T2 sequence (whole entry): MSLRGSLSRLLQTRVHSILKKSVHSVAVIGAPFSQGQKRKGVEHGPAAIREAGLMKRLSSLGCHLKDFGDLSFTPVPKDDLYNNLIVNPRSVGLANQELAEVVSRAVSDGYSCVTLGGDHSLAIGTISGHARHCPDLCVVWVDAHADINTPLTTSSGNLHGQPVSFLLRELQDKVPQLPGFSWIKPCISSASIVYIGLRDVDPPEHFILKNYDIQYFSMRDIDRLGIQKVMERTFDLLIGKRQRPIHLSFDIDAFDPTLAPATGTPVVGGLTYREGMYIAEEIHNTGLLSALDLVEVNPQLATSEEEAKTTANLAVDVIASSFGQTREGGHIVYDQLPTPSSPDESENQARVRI

[6] = target: T3, Proteasome subunit beta (Trypanosoma cruzi) (UniProt O96673); experiment: Trypanosoma cruzi proteasome chymotrypsin-like activity (TcProtChymo) assay.; note: in the data most compounds retested in dose-response had high values; format: functional; conditions: 9.37 µM
T3 sequence (whole entry): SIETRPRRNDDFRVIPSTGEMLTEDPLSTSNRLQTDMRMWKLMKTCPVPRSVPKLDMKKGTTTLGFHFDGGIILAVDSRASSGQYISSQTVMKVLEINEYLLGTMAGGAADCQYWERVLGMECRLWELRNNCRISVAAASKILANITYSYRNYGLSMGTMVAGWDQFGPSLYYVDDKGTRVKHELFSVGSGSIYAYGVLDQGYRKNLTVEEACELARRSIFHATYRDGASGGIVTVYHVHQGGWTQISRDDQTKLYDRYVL

Homo sapiens = organism: Homo sapiens; experiment: To identify inhibition of the IFN signalling (Jak-Stat) pathway via expression of an eGFP reporter gene under the control of an IFN-stimulated response element (ISRE) containing MxA promoter.; format: functional; conditions: 30 µM
[7] = target: T4, Tyrosyl-tRNA synthetase, putative (Trypanosoma cruzi (strain CL Brener)) (UniProt Q4DSP6); experiment: Trypanosoma cruzi tyrosyl tRNA synthetase (TcYRS) _High Tyrosine SOP; format: functional; conditions: 30 µM; note: in the data most compounds retested in dose-response had high values
T4 sequence (whole entry): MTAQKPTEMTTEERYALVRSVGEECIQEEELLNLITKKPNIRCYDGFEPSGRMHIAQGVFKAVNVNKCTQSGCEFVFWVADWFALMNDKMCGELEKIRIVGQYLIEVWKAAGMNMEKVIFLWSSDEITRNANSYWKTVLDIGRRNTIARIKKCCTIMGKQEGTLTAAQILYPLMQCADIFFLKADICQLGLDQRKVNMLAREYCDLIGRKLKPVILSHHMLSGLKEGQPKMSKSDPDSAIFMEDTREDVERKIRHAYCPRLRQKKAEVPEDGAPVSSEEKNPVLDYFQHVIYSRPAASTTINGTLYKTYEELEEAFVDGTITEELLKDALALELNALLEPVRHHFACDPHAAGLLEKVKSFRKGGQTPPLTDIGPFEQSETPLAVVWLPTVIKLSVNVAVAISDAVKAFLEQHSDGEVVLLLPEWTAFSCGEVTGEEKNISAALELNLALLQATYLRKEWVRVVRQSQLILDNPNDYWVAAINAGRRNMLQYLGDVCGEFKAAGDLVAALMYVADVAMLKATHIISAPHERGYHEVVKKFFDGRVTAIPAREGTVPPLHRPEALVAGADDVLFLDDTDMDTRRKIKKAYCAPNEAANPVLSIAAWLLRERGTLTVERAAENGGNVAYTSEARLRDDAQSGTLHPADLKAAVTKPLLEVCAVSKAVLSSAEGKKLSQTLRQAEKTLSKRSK

[8] = target: T4, Tyrosyl-tRNA synthetase, putative (Trypanosoma cruzi (strain CL Brener)); experiment: Trypanosoma cruzi tyrosyl tRNA synthetase (TcYRS) SOP; format: functional; conditions: 30 µM
[9] = target: Chromo domain-containing protein 1 (Saccharomyces cerevisiae (strain ATCC 204508 / S288c) (Baker's yeast)) (UniProt P32657); experiment: ScCHD-1 Enzyme Inhibition Assay; format: functional; conditions: 30 µM; note: in the data most compounds retested in dose-response had high values
Chromo domain-containing protein 1 (Saccharomyces cerevisiae (strain ATCC 204508 / S288c) (Baker's yeast)), sequence (P32657 whole entry, the tested form may be a part): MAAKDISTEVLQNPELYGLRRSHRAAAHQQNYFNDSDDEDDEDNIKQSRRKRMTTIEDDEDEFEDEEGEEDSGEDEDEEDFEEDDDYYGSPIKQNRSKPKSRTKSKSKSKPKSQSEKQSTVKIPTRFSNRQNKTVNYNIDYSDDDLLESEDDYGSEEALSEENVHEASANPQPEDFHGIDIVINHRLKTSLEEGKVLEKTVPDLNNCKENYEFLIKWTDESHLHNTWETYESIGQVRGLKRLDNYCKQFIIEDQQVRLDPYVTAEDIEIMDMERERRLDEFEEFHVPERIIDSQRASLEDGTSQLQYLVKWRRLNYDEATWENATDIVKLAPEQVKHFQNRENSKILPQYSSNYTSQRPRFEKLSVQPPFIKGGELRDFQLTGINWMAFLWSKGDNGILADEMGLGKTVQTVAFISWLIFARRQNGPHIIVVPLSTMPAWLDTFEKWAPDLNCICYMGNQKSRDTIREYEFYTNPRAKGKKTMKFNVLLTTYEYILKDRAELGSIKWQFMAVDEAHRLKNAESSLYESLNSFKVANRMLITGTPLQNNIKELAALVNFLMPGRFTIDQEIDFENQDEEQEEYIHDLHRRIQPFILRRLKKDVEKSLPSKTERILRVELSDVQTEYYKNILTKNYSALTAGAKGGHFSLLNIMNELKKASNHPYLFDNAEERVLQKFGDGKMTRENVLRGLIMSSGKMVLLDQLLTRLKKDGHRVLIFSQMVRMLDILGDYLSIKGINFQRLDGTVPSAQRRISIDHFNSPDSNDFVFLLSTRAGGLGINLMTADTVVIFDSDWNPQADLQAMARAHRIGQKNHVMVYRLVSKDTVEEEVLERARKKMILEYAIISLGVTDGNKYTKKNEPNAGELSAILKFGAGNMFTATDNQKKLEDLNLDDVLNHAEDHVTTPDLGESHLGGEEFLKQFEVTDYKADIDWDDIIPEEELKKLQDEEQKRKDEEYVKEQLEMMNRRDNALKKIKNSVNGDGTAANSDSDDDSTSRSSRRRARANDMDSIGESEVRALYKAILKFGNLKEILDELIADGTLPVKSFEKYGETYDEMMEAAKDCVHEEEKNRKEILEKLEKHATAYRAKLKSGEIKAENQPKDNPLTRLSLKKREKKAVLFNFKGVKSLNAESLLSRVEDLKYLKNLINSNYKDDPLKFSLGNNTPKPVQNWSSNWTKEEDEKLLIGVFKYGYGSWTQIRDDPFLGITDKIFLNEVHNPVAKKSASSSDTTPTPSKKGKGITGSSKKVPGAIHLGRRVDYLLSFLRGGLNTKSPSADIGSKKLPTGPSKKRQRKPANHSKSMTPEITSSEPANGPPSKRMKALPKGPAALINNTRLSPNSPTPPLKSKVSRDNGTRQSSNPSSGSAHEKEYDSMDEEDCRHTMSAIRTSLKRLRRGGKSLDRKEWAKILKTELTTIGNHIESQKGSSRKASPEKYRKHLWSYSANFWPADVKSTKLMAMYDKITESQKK

Protein translocase subunit SecA (Escherichia coli (strain K12)), sequence (P10408 whole entry): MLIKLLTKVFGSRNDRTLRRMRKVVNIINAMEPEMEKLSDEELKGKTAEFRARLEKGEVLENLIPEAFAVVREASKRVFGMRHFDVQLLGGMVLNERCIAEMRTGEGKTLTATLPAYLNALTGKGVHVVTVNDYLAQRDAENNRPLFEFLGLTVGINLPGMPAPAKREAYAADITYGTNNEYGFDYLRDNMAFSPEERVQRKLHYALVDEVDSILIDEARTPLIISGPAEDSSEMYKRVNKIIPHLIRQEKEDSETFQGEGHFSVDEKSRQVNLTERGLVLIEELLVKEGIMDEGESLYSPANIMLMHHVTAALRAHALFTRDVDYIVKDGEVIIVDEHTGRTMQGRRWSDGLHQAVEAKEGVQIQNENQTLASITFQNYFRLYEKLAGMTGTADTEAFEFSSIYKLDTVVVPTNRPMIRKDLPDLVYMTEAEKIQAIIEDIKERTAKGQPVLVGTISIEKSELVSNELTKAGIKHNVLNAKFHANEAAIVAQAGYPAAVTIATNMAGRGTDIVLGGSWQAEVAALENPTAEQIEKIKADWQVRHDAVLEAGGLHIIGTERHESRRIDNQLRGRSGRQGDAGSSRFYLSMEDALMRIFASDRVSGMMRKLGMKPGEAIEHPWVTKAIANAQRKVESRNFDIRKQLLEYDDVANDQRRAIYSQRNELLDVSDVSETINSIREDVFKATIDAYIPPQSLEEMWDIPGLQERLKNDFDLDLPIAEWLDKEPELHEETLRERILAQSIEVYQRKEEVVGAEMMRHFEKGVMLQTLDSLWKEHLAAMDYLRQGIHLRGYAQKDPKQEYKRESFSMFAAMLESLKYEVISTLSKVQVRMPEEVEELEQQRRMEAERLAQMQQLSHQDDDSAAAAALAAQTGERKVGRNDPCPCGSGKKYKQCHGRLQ
Sialic acid-binding Ig-like lectin 9 (Homo sapiens), sequence (Q9Y336 whole entry): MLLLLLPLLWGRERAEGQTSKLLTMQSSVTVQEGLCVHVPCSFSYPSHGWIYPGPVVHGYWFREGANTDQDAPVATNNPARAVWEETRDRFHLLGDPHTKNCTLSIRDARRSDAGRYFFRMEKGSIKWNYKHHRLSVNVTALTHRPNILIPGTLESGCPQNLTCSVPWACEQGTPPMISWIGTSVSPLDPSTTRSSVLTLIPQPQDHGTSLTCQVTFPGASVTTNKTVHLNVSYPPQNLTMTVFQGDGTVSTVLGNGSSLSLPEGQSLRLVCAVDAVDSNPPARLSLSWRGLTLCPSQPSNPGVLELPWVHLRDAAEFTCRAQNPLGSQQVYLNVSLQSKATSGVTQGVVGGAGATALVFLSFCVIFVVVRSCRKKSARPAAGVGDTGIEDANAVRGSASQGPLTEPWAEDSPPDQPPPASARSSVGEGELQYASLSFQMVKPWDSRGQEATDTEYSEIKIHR

| SMILES | Percent Effect [1] [%] | Percent Effect [2] [%] | Percent Effect [3] [%] | Percent Effect [4] [%] | Percent Effect (Trypanosoma cruzi) [%] | Percent Effect [5] [%] | Percent Effect [6] [%] | Percent Effect (Homo sapiens) [%] | Percent Effect [7] [%] | Percent Effect [8] [%] | Percent Effect [9] [%] |
| --- | --- | --- | --- | --- | --- | --- | --- | --- | --- | --- | --- |
| COc1cc(CNCCc2cnn(C)c2)cc2c1OCCO2 | -5.21 | 10.5 | 1.71 | 15.7 | 1.32 | -1.92 | 10.2 | 0.122 | 4.41 | 12.2 | -6.6 |
| CNc1cc(N2CCCC2CNCc2ccc(Cl)o2)ncn1 (configuration not stated) | -6.85 | 13.5 | -2.54 | 43.1 | 8.98 | 16.2 | 18.9 | 22 | 15.8 | 23.2 | 89.7 |
| CCn1nc(C)c2ccn(CC(=O)NC3CCCC3)c(=O)c21 | -4.42 | 7.79 | 58 | 0.145 | -4.63 | 0.645 | 5.57 | 20.1 | -1.06 | -6.41 | -2.48 |
| Cn1ccnc1C(NCc1csc(Br)c1)c1ccccc1 (configuration not stated) | -4.88 | 21.6 | 3.42 | 17.4 | 4.92 | 1.66 | 13.8 | 12.7 | 12.9 | 30.5 | -7.11 |
| O=C(Nc1ccc(N2CCCC2)nc1)N1CCc2ccccc2C1 | -3.4 | 0 | -13.6 | 2.55 | -6.45 | 3.75 | 20.7 | 7.01 | 15.8 | 18.3 | 0.41 |
| O=C(O)c1nnn(-c2ccc(OC(F)(F)F)cc2)c1-c1ccncc1 | -2.53 | 21.1 | -1.66 | -2.5 | 3.8 | 3.55 | 20.4 | 2.21 | 3.19 | 15.6 | 41.3 |
| CC(NC1(CNC(=O)C(C)(C)C#N)CCOCC1)c1ccccc1 (configuration not stated) | -11.4 | 0 | -1.47 | -3.49 | -3.03 | -1.74 | 4.89 | 7 | -7.53 | -3.7 | -3.14 |
| COc1ccc(C2CC(=O)Oc3cc(C)[nH]c(=O)c32)cc1 (configuration not stated) | -5.52 | 6.67 | 5.42 | 2.83 | 4.13 | -0.528 | 11.1 | 3.33 | 2.12 | 5.13 | -1.69 |
| CS(=O)(=O)N1CCN(CC(O)COc2ccc(F)cc2)CC1 (configuration not stated) | -0.431 | 10.4 | 2.55 | -2.66 | -4.02 | 0.632 | 11.4 | 26.8 | 2.86 | 21.2 | -16.1 |
| CCOc1ccnc(N2CCN(C(=O)C(C)(C)C#N)CC2)n1 | -5.28 | 15.8 | -6.59 | -2.59 | -4.39 | 1.8 | 4.99 | 6.24 | 1.48 | 6.17 | -2.03 |
| CC(=O)N1CC(=O)N(c2ccccc2)CC12CCN(Cc1nccs1)C2 (configuration not stated) | 3.29 | 10.7 | 3.41 | -1.44 | -5.02 | -54.3 | 7.69 | -3.63 | 7.29 | 30 | -7.28 |
| CN(C)C(=O)c1nc2c(s1)CCN(C(=O)c1ccc(Cl)cc1)CC2 | -2.69 | 18.7 | -9.31 | -1.54 | 2.7 | -29.6 | 10.4 | -8.27 | 9.38 | 30 | -12.2 |
| CCNC(=O)c1ccc(N2CCCC(c3nccn3C(C)C)C2)nc1 (configuration not stated) | -2.94 | 8 | -3.44 | 14.3 | 5.16 | 20.3 | 11.2 | 6.3 | 3.83 | 11.1 | -4.72 |
| c1csc(CN2C[C@@H]3OCCN(CC4CCCO4)[C@@H]3C2)c1 (some centres not stated) | -3.09 | 5.48 | -0.633 | 5.1 | -1.39 | -1.2 | 10.2 | 4.94 | 5.21 | 16.1 | 1.15 |
| CS(=O)(=O)NCC1CCCN(C(=O)Nc2ccccc2Cl)C1 (configuration not stated) | -1.65 | 13.2 | 8.6 | 0.518 | 1.66 | -5.92 | 15.2 | 29.4 | 7.45 | 18.2 | -7.52 |
| COC(=O)c1cccn1C1CCN(C(=O)c2cc(C)ccc2O)CC1 | -8.92 | 18.2 | 3.73 | -0.853 | -7.12 | 0.712 | 6.25 | 38.3 | 2.91 | 9.76 | -5.74 |
| CCCc1nc(C(=O)N2CCCn3nc(CCC(=O)O)cc3C2)cs1 | -7.52 | 5.41 | 2.34 | 4.25 | 1.54 | 2.38 | 11 | 3.31 | 3.7 | 9.76 | -5.37 |
| CN(C)C(=O)CCCNC(=O)C(c1cccc(F)c1)N(C)C (configuration not stated) | 0.633 | 13.5 | -10.5 | 5.14 | 5.41 | -1.43 | 11.7 | 24.9 | 10.1 | 12.2 | -1.94 |
| Cc1nn(C)c(C)c1C1CCCN1Cc1nc(C)c2ccccc2n1 (configuration not stated) | -3.55 | 3.8 | 1.88 | -0.0747 | 1.74 | 1.94 | 2.06 | -6.74 | 20.8 | 25.3 | -22.5 |
| CNC(=O)c1ccc(C(=O)N2CCCC2c2cnn(C)c2)cn1 (configuration not stated) | -3.23 | 7.89 | -6.87 | 5.79 | 3.08 | -2.88 | 9.05 | -13.2 | 5.42 | 6.17 | -6.61 |
| COc1ccccc1OCc1cc(C(=O)N2CC(O)C2)n[nH]1 | -4.46 | 4.17 | 141 | -2.11 | -0.875 | 3.09 | 6.49 | 1.4 | 4.21 | 10.3 | -1.24 |
| CCCS(=O)(=O)NC(C)C(=O)NCc1ccc(N2CCCC2)nc1 (configuration not stated) | -3.52 | 16.2 | -27.4 | -2.65 | -0.66 | -4.01 | 12.8 | 5.44 | 13.3 | 13.6 | -7.91 |
